Compounds without any hit were thinned out: in the full panel of roughly 83,000, 20% have a hit.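 Assay: single dose, 48 h. Readout: percent growth (0 = no net growth; negative = cell death). Active: <10.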 Values without a mark were called inactive. Active and inactive are the calls of the source.
Key:
Test in all cases: NCI-60 one-dose screen, 48 h (100 = growth as untreated, 0 = no growth, -100 = all killed)
Details in all cases: 10 µM
SK-MEL-2 melanoma = test system: SK-MEL-2 melanoma
EKVX NSCLC = test system: EKVX NSCLC
SN12C renal = test system: SN12C renal
UO-31 renal = test system: UO-31 renal
TK-10 renal = test system: TK-10 renal
ACHN renal = test system: ACHN renal
A498 renal = test system: A498 renal
CCRF-CEM leukemia = test system: CCRF-CEM leukemia
MOLT-4 leukemia = test system: MOLT-4 leukemia
CAKI-1 renal = test system: CAKI-1 renal

Row | SMILES | growth (SK-MEL-2 melanoma) | growth (EKVX NSCLC) | growth (SN12C renal) | growth (UO-31 renal) | growth (TK-10 renal) | growth (ACHN renal) | growth (A498 renal) | growth (CCRF-CEM leukemia) | growth (MOLT-4 leukemia) | growth (CAKI-1 renal)
1 | O=C(N/N=C/c1ccc(B(O)O)o1)c1[nH]c2ccc(Br)cc2c1-c1ccccc1 | 26.5% | 44.3% | 31.2% | 42.2% | 64.7% | 44.8% | 76.5% | 3.97% (active) | 16.9% | –
2 | O=C(Nc1cccc([N+](=O)[O-])c1)Nc1cccc([N+](=O)[O-])c1 | 91.1% | 77.1% | 82.4% | 63.9% | 84.2% | 84.8% | 94.4% | 69.7% | 76.4% | –
3 | COc1cccc(C(N)=Nc2ccc(OCCCCCCn3cncn3)cc2)c1 | 27.3% | 42% | 30.2% | 45.4% | 64.3% | 45% | 113% | 10.4% | – | –
4 | C#CCNC(=O)[C@]12CCC(C)(C)C[C@H]1C1=CC[C@@H]3[C@@](C)(CCC#N)[C@H](C(=C)C)CC[C@@]3(C)[C@]1(C)CC2 | 57.2% | 57.8% | 68.7% | 36.6% | 71.5% | – | 129% | 26.2% | – | 40.3%
5 | COc1ccc(-c2nc(-c3ccccc3)c(-c3ccccc3)n2-c2ccc(S(=O)(=O)Nc3ncccn3)cc2)cc1OC | 108% | 63.6% | 76.3% | 51.7% | 91.8% | 82.6% | 55% | 69% | 70.5% | –
6 | CC1(C)CC[C@]2(C(=O)NCCCNCCCCNCCCN)CC[C@]3(C)C(=CC[C@@H]4[C@@]5(C)Cc6c([nH]c7ccccc67)C(C)(C)[C@@H]5CC[C@]43C)[C@H]2C1 | 101% | 90.7% | 91.4% | 71% | 96.9% | 93.9% | 147% | 64.4% | – | –
7 | CN(CCF)c1ccc(/C=C/C(=O)c2ccc(N)cc2O)cc1 | 93% | 93.8% | 76.2% | 53.2% | 100% | 79.3% | 115% | 60.8% | 58% | –
8 | Cc1ccc(CSc2nc(Cl)c(C#N)c(-c3ccc(F)cc3)n2)cc1 | 92.1% | 79.6% | 70.2% | 67.9% | 91.7% | 85.4% | 91.6% | 67.7% | 61.9% | –
9 | COc1cc(NC(=O)CSc2nnc(-c3ccc4nc(-c5ccc(Cl)cc5)[nH]c4c3)o2)cc(OC)c1OC | 93.4% | 93.1% | 70.2% | 63.8% | 116% | 66.1% | 121% | 26.7% | 25.1% | –
10 | Cc1ccc(C(=O)CSc2nnc(-c3c[nH]c4ccccc34)n2-c2ccccc2)cc1 | 84.7% | 53% | 24.9% | 30.3% | -2.18% (active) | 20.4% | 85.8% | 60.8% | 61.7% | –
11 | NS(=O)(=O)c1ccc(N=Nc2c(O)n(CC(=O)Nc3ccccc3Br)c3ccccc23)cc1 | 1.95% (active) | 49.1% | 47.6% | 14.4% | 63.3% | 13.9% | – | 57.2% | 41.4% | –
12 | CC(=O)Nc1nc(-c2ccc(N3CCN(C)CC3)c(NS(=O)(=O)c3ccc(C(F)(F)F)cc3)c2)cs1 | 7.74% (active) | 72.2% | 13.7% | 24.9% | 10.8% | – | 52.3% | -13.4% (active) | – | 13.5%
13 | CCOC(=O)N/C(=C1/OCCN1C)[P+](c1ccccc1)(c1ccccc1)c1ccccc1 | 79.9% | 64.3% | 76.6% | 87.2% | 92.1% | 107% | 115% | 67.5% | 83.7% | –
14 | CC(C)C1=C[C@@]23CC[C@@H]4[C@](C)(CCC[C@]4(C)C(=O)NCc4ccccc4)[C@H]2C[C@@H]1[C@H]1C(=O)CCC(=O)[C@H]13 | 99.2% | 49.8% | 83.4% | 48.1% | 96.9% | 70.7% | 97.8% | 9.73% (active) | 16.2% | –
15 | CC1(c2ccccc2)NC(=O)N(CC(=O)Nc2ccc(C(=O)/C=C/c3ccc(Br)cc3)cc2)C1=O (stereo not given) | 52.3% | 55% | 51.2% | 34.3% | 76.7% | 35% | 71.1% | 32% | 13.9% | –
16 | O/N=C(\CSc1nnc(-c2c[nH]c3ccccc23)n1-c1ccccc1)c1ccc(Br)cc1 | -66.3% (active) | -63.3% (active) | -77.2% (active) | 3.58% (active) | -82.8% (active) | -83.5% (active) | 62.2% | -6.14% (active) | -19.2% (active) | –
17 | CN1CCN(c2ccc(Nc3nc(NCCCNC(=O)c4ccc(F)cc4)c4sccc4n3)cc2)CC1 | 106% | 87.8% | 78.8% | 71.6% | 119% | – | 129% | 18.8% | – | 69.8%
18 | O=C(Nc1cccc(C(F)(F)F)c1)c1cncc(C#Cc2cnc3ccc(N4CCOCC4)nn23)c1 | -26.3% (active) | -22.3% (active) | 4.67% (active) | -31.7% (active) | 27.3% | 3.28% (active) | -87.8% (active) | 10.6% | 3.44% (active) | –
19 | CCCn1c(=O)c2[nH]c(-c3ccc(OCc4nc5ccccc5[nH]4)cc3)nc2n(CCC)c1=O | 81.6% | 55.7% | 2.85% (active) | 35.7% | 17.4% | – | -10.5% (active) | 87.8% | 70.7% | 39.1%
20 | C=CCn1c(SCC(=O)Nc2ccc(C(=O)/C=C/c3ccccc3)cc2)nnc1-c1c[nH]c2ccccc12 | 58.3% | 40.9% | 68.3% | 31.2% | 89.2% | 52.2% | 109% | 55.4% | 33.2% | –
21 | C=C(C)[C@@H]1CC[C@]2(C)[C@H](CC=C3[C@@H]4CC(C)(C)CC[C@]4(C(=O)N4CCOCC4)CC[C@]32C)[C@@]1(C)CCCN | -92.1% (active) | -84.1% (active) | -89.1% (active) | -100% (active) | -95.7% (active) | -100% (active) | -89.5% (active) | -57.2% (active) | – | –
22 | Cc1ccc(-c2cc(C(=O)N=Nc3c(O)[nH]c4ccc(Br)cc34)c3ccccc3n2)cc1 | 104% | 60.6% | 48.6% | 52.2% | 119% | 52.3% | 125% | 26.8% | 14.9% | –
23 | COc1cccc2nc(Nc3cccc(NC(=O)c4ccc(CN5CCCN(C)CC5)c(C(F)(F)F)c4)c3)ccc12 | -87.4% (active) | -98.9% (active) | -79.9% (active) | -97.2% (active) | -89.4% (active) | – | -91% (active) | -54.3% (active) | -42.8% (active) | -100% (active)
24 | NS(=O)(=O)c1ccc(NC(=O)CSc2ccc(-c3ccccc3)nn2)c(Br)c1 | 95.8% | 70.1% | 57.4% | 75.1% | 118% | – | 120% | 89.9% | 95.6% | 84.5%
25 | O=C1Nc2cc(Cl)ccc2/C1=C/c1ccc(OCc2ccc(Br)cc2F)cc1 | -47.2% (active) | -13.7% (active) | -48.2% (active) | – | -54.8% (active) | -79.9% (active) | -46.4% (active) | 5.01% (active) | 10.3% | -59% (active)
26 | COc1cc(/C=C/C(=O)c2ccc(NC(=O)CN3C(=O)NC(C)(c4ccccc4)C3=O)cc2)cc(OC)c1OC (stereo not given) | 86% | 73.2% | 10.7% | 73.9% | 98.6% | – | 132% | 7.14% (active) | 1.84% (active) | 75.3%
27 | CCOc1ccc(/C=N/NC(=O)Cn2nc(Cc3ccccc3)c3onc(C)c3c2=O)cc1 | 3.12% (active) | 23.9% | 8.3% (active) | -2.49% (active) | 25.6% | – | -6.43% (active) | 86.6% | 79.6% | 12%
28 | Cc1cccc2cc(-c3cc(-c4ccccc4)nc(=S)[nH]3)c(Cl)nc12 | 27.8% | 76.5% | 89.2% | – | 136% | 78.1% | 99% | 66.2% | 43.6% | 76.2%
